Test results taken from PubChem BioAssay (Tox21).
Records with an inconclusive call do not appear. Entries that show only a call come without a potency. Active and inactive are the calls of the source. Unless noted, calls follow the shape of the dose curve; as a rule, active = well fitted curve in the direction sought with a large enough effect in the repeat runs; inconclusive = weak or mixed curves; inactive = no such curve, though single readings can be large; an effect the other way counts as inactive or inconclusive.

Columns and labels:
[1] = biological target: Luciferin 4-monooxygenase (Photinus pyralis) (UniProt P08659); experiment: qHTS assay to identify small molecule inhibitors of firefly luciferase (AID 1224835); also: nearly all actives have a fitted effect of over 25% in size; also: potency is read from the fitted curve at half-maximal effect
Chain of Luciferin 4-monooxygenase (Photinus pyralis) (P08659 whole entry, looked up): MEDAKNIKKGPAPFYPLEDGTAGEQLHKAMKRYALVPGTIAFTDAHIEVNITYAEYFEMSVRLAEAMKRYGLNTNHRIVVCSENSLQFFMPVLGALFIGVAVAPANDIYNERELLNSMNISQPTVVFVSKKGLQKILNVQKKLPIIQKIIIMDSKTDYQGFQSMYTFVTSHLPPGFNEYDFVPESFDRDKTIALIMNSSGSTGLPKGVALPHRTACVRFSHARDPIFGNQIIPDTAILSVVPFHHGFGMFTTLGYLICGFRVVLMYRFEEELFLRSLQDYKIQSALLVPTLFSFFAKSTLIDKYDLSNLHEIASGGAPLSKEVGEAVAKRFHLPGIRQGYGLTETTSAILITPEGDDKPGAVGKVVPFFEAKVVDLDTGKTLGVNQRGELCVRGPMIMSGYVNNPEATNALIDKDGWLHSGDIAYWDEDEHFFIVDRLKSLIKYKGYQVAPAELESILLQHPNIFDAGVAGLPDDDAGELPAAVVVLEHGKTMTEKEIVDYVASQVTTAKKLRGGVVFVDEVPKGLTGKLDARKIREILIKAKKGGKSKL
Procedure, shortened: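 Inhibition of purified Photinus luciferase is measured by luminescence. Substrate levels (D-luciferin, ATP) sit at their KM values. Each compound is tested in a concentration series.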

[2] = qHTS assay to identify small molecule agonists of the constitutive androstane receptor (CAR) signaling pathway - cell viability counter screen (AID 1224836); also: nearly all actives have a fitted effect of over 45% in size; also: potency is read from the fitted curve at half-maximal effect
Procedure, shortened: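 Compound titrations (15 concentrations) went onto HepG2-CYP2B6-hCAR cells 4 h after seeding, alongside PK11195 at a final 0.75 uM; a 23 h, 37 C/5% CO2 incubation preceded CellTiter-Fluor viability measurement.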

[3] = qHTS assay to identify small molecule antagonists of the constitutive androstane receptor (CAR) signaling pathway - cell viability counter screen (AID 1224837); also: nearly all actives have a fitted effect of over 45% in size; also: potency is read from the fitted curve at half-maximal effect
Procedure, shortened: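 HepG2 cells stably expressing hCAR and a CYP2B6-2.2kb reporter were plated and pre-incubated 4 hr at 37 C/5% CO2, then given compounds at 15 concentrations plus 50 nM CITCO (final). After 23 hr, viability was read by CellTiter-Fluor fluorescence.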

[4] = qHTS assay to identify small molecule antagonists of the estrogen related receptor signaling pathway with the pleiotropic PPARgamma coactivator (PGC) from Tox21 10K library - cell viability counter screen (AID 1224840; active = well fitted cell-killing curve with a large enough effect in the repeat runs, not every such curve was filed as active; also: nearly all actives have a fitted effect of over 40% in size; also: potency is read from the fitted curve at half-maximal effect)
Procedure, shortened: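 PGC/ERR cells were seeded at 2,000 cells/well and left 6 hours at 37 C/5% CO2 before pin-tool addition of compounds in DMSO. After 17.5 hours at 37 C, CellTiter-Fluor was added and fluorescence read 30 minutes later.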

[5] = qHTS assay to identify small molecule antagonists of the estrogen related receptor signaling pathway with the pleiotropic PPARgamma coactivator (PGC) from Tox21 10K library (AID 1224841; call rule not given here; also: actives are mostly falling curves and most rising ones were filed inactive; nearly all actives have a fitted effect of over 50% in size; also: potency is read from the fitted curve at half-maximal effect)
Procedure, shortened: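 PGC/ERR reporter cells were seeded at 2,000 cells/well and held 6 hours at 37 C/5% CO2 before pin-tool addition of compounds in DMSO. After 18 hours at 37 C, One-Glo was added and luminescence read after 30 minutes at room temperature.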

[6] = qHTS assay to identify small molecule agonists of the estrogen related receptor signaling pathway with the pleiotropic PPARgamma coactivator (PGC) from Tox21 10K library (AID 1224842); also: nearly all actives have a fitted effect of over 15% in size
Procedure, shortened: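 Luminescence from One-Glo (30 min, room temperature) measured after PGC/ERR cells had 18 h at 37 C with pinned compound (23 nL in DMSO). Cells had been seeded at 2,000 per well and pre-incubated 6 h.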

[7] = biological target: Thyrotropin receptor (Homo sapiens) (UniProt P16473); experiment: qHTS assay to identify small molecule agonists of the thyroid stimulating hormone receptor (TSHR) signaling pathway (AID 1224843; calls by dose curve; also: nearly all actives have a fitted effect of over 45% in size)
Chain of Thyrotropin receptor (Homo sapiens) (P16473 whole entry, looked up): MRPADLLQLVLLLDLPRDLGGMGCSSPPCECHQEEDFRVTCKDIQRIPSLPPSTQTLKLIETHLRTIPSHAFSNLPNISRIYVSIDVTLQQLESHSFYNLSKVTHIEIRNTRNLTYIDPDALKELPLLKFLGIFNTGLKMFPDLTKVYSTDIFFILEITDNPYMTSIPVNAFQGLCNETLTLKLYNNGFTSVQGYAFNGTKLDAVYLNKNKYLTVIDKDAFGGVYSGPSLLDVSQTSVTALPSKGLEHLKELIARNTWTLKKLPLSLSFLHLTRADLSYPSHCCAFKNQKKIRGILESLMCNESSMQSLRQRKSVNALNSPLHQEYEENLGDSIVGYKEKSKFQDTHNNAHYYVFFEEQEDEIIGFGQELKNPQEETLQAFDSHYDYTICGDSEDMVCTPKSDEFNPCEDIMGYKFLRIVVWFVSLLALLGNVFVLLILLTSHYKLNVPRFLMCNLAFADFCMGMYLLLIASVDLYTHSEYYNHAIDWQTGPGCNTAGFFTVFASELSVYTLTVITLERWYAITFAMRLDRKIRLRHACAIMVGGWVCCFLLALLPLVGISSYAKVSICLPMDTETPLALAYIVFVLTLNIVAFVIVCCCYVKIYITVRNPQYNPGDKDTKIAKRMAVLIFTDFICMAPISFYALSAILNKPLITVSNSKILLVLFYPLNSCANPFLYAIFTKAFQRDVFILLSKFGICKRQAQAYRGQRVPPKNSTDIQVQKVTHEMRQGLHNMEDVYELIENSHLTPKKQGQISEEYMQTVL
Procedure, shortened: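 Screening of the Tox21 10K collection used HEK293 cells engineered with TSHR at 800 cells per well. After a 30-min room-temperature compound exposure, HTRF cAMP reagents were added and fluorescence recorded 1 h later.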

[8] = qHTS assay to identify small molecule agonists of the hypoxia (HIF-1) signaling pathway - cell viability counter screen (AID 1224844; calls by dose curve; also: nearly all actives have a fitted effect of over 50% in size; also: potency is read from the fitted curve at half-maximal effect)
Procedure, shortened: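 HRE-bla ME-180 cells in medium with 0.5% dialyzed FBS were preincubated 5 hrs at 37C, exposed to compounds for 17 hrs, then viability was read as CellTiter-Glo luminescence after 30 min at room temperature, in the reporter wells.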

[9] = biological target: Nuclear receptor subfamily 1 group I member 3 (Homo sapiens) (UniProt Q14994); experiment: qHTS assay to identify small molecule antagonists of the constitutive androstane receptor (CAR) signaling pathway (AID 1224838); also: nearly all actives have a fitted effect of over 40% in size; also: potency is read from the fitted curve at half-maximal effect
Chain of Nuclear receptor subfamily 1 group I member 3 (Homo sapiens) (Q14994 whole entry, looked up): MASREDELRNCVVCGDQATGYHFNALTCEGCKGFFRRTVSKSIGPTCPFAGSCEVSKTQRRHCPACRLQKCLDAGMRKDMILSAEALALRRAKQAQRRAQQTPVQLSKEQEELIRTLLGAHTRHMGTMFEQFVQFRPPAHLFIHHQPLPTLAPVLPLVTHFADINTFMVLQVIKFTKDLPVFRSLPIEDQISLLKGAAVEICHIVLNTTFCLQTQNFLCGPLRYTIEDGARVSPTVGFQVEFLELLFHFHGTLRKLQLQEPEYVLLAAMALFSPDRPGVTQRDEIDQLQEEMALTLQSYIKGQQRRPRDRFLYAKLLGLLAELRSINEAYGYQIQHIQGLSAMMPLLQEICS
Procedure, shortened: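 HepG2 cells stably co-transfected with hCAR and a CYP2B6-2.2kb luciferase reporter were seeded 4 h before compound addition at 15 concentrations. Cells were stimulated with 50 nM CITCO (final) for 24 h at 37 C; luciferase luminescence was then read.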

[10] = biological target: Nuclear receptor subfamily 1 group I member 3 (Homo sapiens) (UniProt Q14994); experiment: qHTS assay to identify small molecule agonists of the constitutive androstane receptor (CAR) signaling pathway (AID 1224839);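 also: HepG2 cells stably carrying human CAR and a CYP2B6 luciferase reporter; series mostly up to about 92 µM; nearly all actives have a fitted effect of over 15% in size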
Procedure, shortened: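 In this screen, CAR-driven CYP2B6 promoter activity is measured by luminescence in HepG2-CYP2B6-hCAR cells after 24 h with test compounds and 0.75 uM PK11195 (final concentration).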

Cc1cccc(C)c1OCC(=O)N[C@@H](Cc1ccccc1)[C@@H](O)C[C@H](Cc1ccccc1)NC(=O)[C@H](C(C)C)N1CCCNC1=O
Potency [1]: inactive | Potency [2]: 18.8 µM (active) | Potency [3]: 13.3 µM (active) | Potency [4]: 33.5 µM (active) | Potency [5]: 13.3 µM (active) | Potency [6]: inactive | Potency [7]: inactive

COc1ccc(C(=O)N2CCN(CC(=O)N3CCOCC3)CC2)cc1
Potency [1]: inactive | Potency [2]: inactive | Potency [3]: inactive | Potency [4]: inactive | Potency [5]: inactive | Potency [6]: inactive | Potency [7]: inactive | Potency [8]: inactive

CN1CCN(C(c2ccccc2)c2ccccc2)CC1
Potency [1]: inactive | Potency [2]: inactive | Potency [3]: inactive | Potency [4]: inactive | Potency [7]: inactive | Potency [8]: inactive

CC/C=C\CCOC(=O)CC
Potency [1]: inactive | Potency [2]: inactive | Potency [3]: inactive | Potency [4]: inactive | Potency [7]: inactive | Potency [8]: inactive

COc1cc2c(cc1OC)C(C(C(=O)N(CCc1ccc(OC)c(OC)c1OC)CCc1ccc(OC)c(OC)c1OC)c1ccccc1)=NCC2 (configuration not stated)
Potency [1]: inactive | Potency [2]: inactive | Potency [5]: 23.7 µM (active) | Potency [6]: inactive | Potency [7]: inactive

C#C[C@]1(O)CC[C@H]2[C@@H]3CCc4cc(OC5CCCC5)ccc4[C@H]3CC[C@@]21C
Potency [1]: inactive | Potency [2]: inactive | Potency [4]: inactive | Potency [8]: 15.1 µM (active)

O=C1OC(CN2CCOCC2)CN1/N=C/c1ccc([N+](=O)[O-])o1 (configuration not stated)
Potency [1]: inactive | Potency [2]: inactive | Potency [3]: inactive | Potency [4]: inactive | Potency [8]: inactive

CN(C)C(=O)NC1(c2ccccc2)CCN(CC[C@@]2(c3ccc(F)c(F)c3)CN(C(=O)c3ccccc3)CCO2)CC1
Potency [1]: inactive | Potency [2]: inactive | Potency [3]: inactive | Potency [6]: inactive | Potency [7]: inactive | Potency [8]: inactive

O=C(O)c1ccc(S(=O)(=O)O)cc1C(=O)O
Potency [1]: inactive | Potency [3]: inactive | Potency [9]: inactive | Potency [10]: inactive | Potency [4]: inactive | Potency [6]: inactive | Potency [7]: inactive | Potency [8]: inactive

COc1cc(C(=O)OCCCN2CCCN(CCCOC(=O)c3cc(OC)c(OC)c(OC)c3)CC2)cc(OC)c1OC
Potency [1]: inactive | Potency [2]: inactive | Potency [9]: inactive | Potency [10]: inactive | Potency [5]: inactive | Potency [6]: inactive | Potency [7]: inactive

CCc1c(C(=O)NN2CCCCC2)nn(-c2ccc(Cl)cc2Cl)c1-c1ccc(Br)cc1
Potency [1]: inactive | Potency [2]: inactive | Potency [9]: 21.7 µM (active) | Potency [10]: inactive | Potency [5]: 4.86 µM (active) | Potency [6]: inactive | Potency [7]: inactive | Potency [8]: 21.9 µM (active)

CCCCCCCC/C=C\CCCCCCCC(=O)OCC
Potency [1]: inactive | Potency [3]: inactive | Potency [9]: inactive | Potency [10]: inactive | Potency [4]: inactive | Potency [5]: inactive | Potency [6]: inactive | Potency [7]: inactive | Potency [8]: inactive

CO[C@@H]1[C@H](OC(=O)/C=C/C=C/C=C/C=C/C(=O)O)CC[C@]2(CO2)[C@H]1[C@@]1(C)O[C@@H]1CC=C(C)C
Potency [1]: inactive | Potency [2]: inactive | Potency [10]: inactive | Potency [4]: inactive | Potency [5]: inactive | Potency [6]: inactive | Potency [7]: inactive

O=C(O)CC(=O)C(=O)O
Potency [1]: inactive | Potency [2]: inactive | Potency [4]: inactive | Potency [7]: inactive | Potency [8]: inactive

CC(CC=O)c1ccccc1 (configuration not stated)
Potency [1]: inactive | Potency [2]: inactive | Potency [9]: inactive | Potency [10]: inactive | Potency [4]: inactive | Potency [7]: inactive | Potency [8]: inactive

COC(=O)C1=C(C)NC(COC(N)=O)=C(C(=O)OC(C)C)C1c1cccc(Cl)c1Cl (configuration not stated)
Potency [1]: inactive | Potency [2]: inactive | Potency [9]: inactive | Potency [10]: inactive | Potency [6]: inactive | Potency [7]: inactive | Potency [8]: inactive

C=C(C)C(=O)OCCO
Potency [1]: inactive | Potency [2]: inactive | Potency [9]: inactive | Potency [10]: inactive | Potency [4]: inactive | Potency [7]: inactive | Potency [8]: inactive

O=C(OCCc1ccccc1)c1ccccc1
Potency [1]: 1 µM (active) | Potency [3]: inactive | Potency [9]: inactive | Potency [10]: inactive | Potency [4]: inactive | Potency [7]: inactive

CC1=CCCC(C)(C)C12CCC(C)O2 (configuration not stated)
Potency [1]: inactive | Potency [2]: inactive | Potency [4]: inactive | Potency [8]: inactive
